Experimental data: PubChem BioAssay (Tox21)
Records with an inconclusive call do not appear. A call without a number means that no potency is given here. Activity calls are given as the source filed them. The call rests on the fitted dose curve; in most records, active means well fitted cell-killing curve with a large enough effect in the repeat runs; inconclusive means weak or mixed curves, or effect the other way; inactive means flat fitted curve, though single readings scatter.

Experiment: qHTS assay to identify small molecule agonists of the androgen receptor (AR) signaling pathway in the presence of an antagonist - cell viability counter screen (AID 1259379); further: nearly all actives have a fitted effect of over 25% in size
Conditions: MDA-kb2 viability, CellTiter-Fluor, 16 h; series mostly up to 92.4 µM
Source text: National Center for Advancing Translational Sciences [NCATS]
NIH Chemical Genomics Center [NCGC]
U.S. Environmental Protection Agency [EPA]
National Institutes of Environmental Health Sciences [NIEHS]
National Toxicology Program [NTP]
U.S. Food and Drug Administration [FDA]
Androgen receptor (AR) is an important member of nuclear receptor family. Its signaling plays a critical role in AR-dependent prostate cancer and other androgen related diseases. Considerable attention has been given in the past decades to develop methods to study and screen for the environmental chemicals that have the potential to interfere with metabolic homeostasis, reproduction, developmental and behavioral functions. Therefore AR binding assay for screening against androgen agonists and antagonists can be used to identify potential endocrine disruptors.
MDA-kb2 cells (from ATCC, deposited by Wilson et al.) are human breast carcinoma cells that were stably transfected with a luciferase reporter gene under control of the MMTV promoter that contains response elements for both androgen receptor (AR) and glucocorticoid receptor (GR). This particular screening for measuring luciferase reporter gene activity using MDA-kb2 cells against Tox21 10K library compounds is a confirmation study on agonist mode screening in the presence of AR-antagonist compound (Nilutamide) at 3.0uM final concentration. The cytotoxicity of the compounds was tested in parallel by measuring the cell viability using CellTiter-Fluor assay system (Promega, Madison, WI) in the same wells.
Tox21 Assay Protocol Summary:
MDA-kb2 cells (cells cultured without CO2) were dispensed at 3,000 cells/well in 4uL of culture medium into white wall/solid-bottom 1536-well plates (Corning Life Sciences, Corning, NY) using a Multidrop Combi (Thermo Fisher Scientific Inc., Waltham, MA) dispenser. The assay plates were incubated at 37C and 0% CO2 for 5hr. One uL of 3.0uM (final concentration) Nilutamide or assay buffer was added using two separate tips of Flying Reagent Dispenser (FRD, Aurora Discovery, San Diego, CA). Then 23nL of compounds dissolved in DMSO at 15 concentrations and positive controls were transferred to the assay plates using a Pintool station (Wako, San Diego, CA). The assay plates were incubated at 37C and 0% CO2 for 16 hr. After 15hr incubation at 37C, 1uL/well CellTiter-Fluor reagent (Promega Corporation) was added to each well of the assay plates using FRD. After 1hr incubation at 37C and 0% CO2, the fluorescence signal was measured using a ViewLux plate reader (PerkinElmer, Shelton, CT).
Potency means the concentration at half of the fitted maximal effect.

**Q.** For Nc1c(Br)cc([N+](=O)[O-])cc1Br, which Potency is on record?
**A.** inactive

**Q.** Which Potency does the source give for Cc1ccc2nc(-c3ccc(N)cc3)sc2c1S(=O)(=O)O here?
**A.** inactive

**Q.** With C=CC(=O)OCCOC1C2CCC1C1CC=CC12 (stereo not given) as the compound, how does the activity change, negative = cytotoxicity read?
**A.** -6.73% [at 19 µM] (inactive)

**Q.** With CC(C)(c1ccc(Oc2ccc(N)cc2)cc1)c1ccc(Oc2ccc(N)cc2)cc1 as the compound, how does the Potency read?
**A.** 54.5 µM (active)

**Q.** Which Potency does the source give for CCN(CC)c1ccc(N=Nc2ccccc2)cc1 here?
**A.** 27.3 µM (active)

**Q.** Which Potency does the source give for CCC(C)(C)c1ccc(CC(C)CN2C[C@@H](C)O[C@@H](C)C2)cc1 (stereo not given in full) here?
**A.** inactive

**Q.** For Oc1cccc2c(O)cccc12, which Potency is on record?
**A.** inactive

**Q.** For Nc1ccc(F)c([N+](=O)[O-])c1, which Potency is on record?
**A.** inactive

**Q.** Which Potency does the source give for COc1cc([C@@H]2c3cc4c(cc3[C@@H](O[C@@H]3O[C@@H]5CO[C@@H](C)O[C@H]5[C@H](O)[C@H]3O)[C@H]3COC(=O)[C@H]23)OCO4)cc(OC)c1O here?
**A.** inactive

**Q.** With S=C1NC=NC2N=CNC12 (stereo not given) as the compound, how does the Potency read?
**A.** inactive

**Q.** For Nc1ccc2c(S(=O)(=O)O)cccc2c1S(=O)(=O)O, which Potency is on record?
**A.** inactive

**Q.** With CC(C)=CCC[C@H](C)CC=O as the compound, how does the Potency read?
**A.** inactive

**Q.** With Clc1ccc2c(Cl)ccnc2c1 as the compound, how does the Potency read?
**A.** inactive

**Q.** For CCN(CC)c1ccc(C=O)cc1, which Potency is on record?
**A.** inactive

**Q.** For C/C=C/C(=O)C1=C(C)C=CCC1(C)C, which Potency is on record?
**A.** inactive

**Q.** For Cc1cc(C)c(O)c(C(C)(C)C)c1, which Potency is on record?
**A.** inactive

**Q.** With C/C(=C\c1ccc(C(=O)O)cc1)c1ccc2c(c1)C(C)(C)CCC2(C)C as the compound, how does the Potency read?
**A.** inactive

**Q.** With O[Si](c1ccccc1)(c1ccccc1)c1ccccc1 as the compound, how does the Potency read?
**A.** inactive

**Q.** For O=C1OC2(c3ccccc31)c1ccc(O)c(Br)c1Oc1c2ccc(O)c1Br, which Potency is on record?
**A.** 61.1 µM (active)

**Q.** For c1ccc(-c2ccccc2-c2ccccc2)cc1, which Potency is on record?
**A.** inactive

**Q.** Which Potency does the source give for CCc1c(C)cc(N)c(CC)c1N here?
**A.** inactive

**Q.** Which Potency does the source give for [Cl][Sc]([Cl])[Cl] here?
**A.** inactive

**Q.** With O=C(N[C@H](CO)[C@H](O)c1ccc([N+](=O)[O-])cc1)C(Cl)Cl as the compound, how does the Potency read?
**A.** inactive

**Q.** For CCCCCc1ccc(O)cc1, which Potency is on record?
**A.** inactive

**Q.** Which Potency does the source give for CCc1cccc(C)c1N(C(=O)C(=O)O)C(C)COC (stereo not given) here?
**A.** inactive

**Q.** For CCCCCCCCCCCCCCCCCCNC(=O)OC1CCN(C(=O)OC[C@H](COC(=O)N(Cc2cccc[n+]2CC)C(=O)c2ccccc2OC)OC)CC1, which Potency is on record?
**A.** 26.6 µM (active)

**Q.** With O=[N+]([O-])c1ccc(O)c2ncccc12 as the compound, how does the Potency read?
**A.** 11.9 µM (active)

**Q.** With CCNc1nc(NC(C)(C)C)nc(OC)n1 as the compound, how does the Potency read?
**A.** inactive

**Q.** For Cc1ccc(S(=O)(=O)C(I)I)cc1, which Potency is on record?
**A.** 68.6 µM (active)

**Q.** With O=c1[nH]cccc1O as the compound, how does the Potency read?
**A.** inactive

**Q.** Which Potency does the source give for Cc1cccc(C)c1C here?
**A.** inactive

**Q.** For CCOC(=O)C1=NN(c2ccc(Cl)cc2Cl)C(C)(C(=O)OCC)C1 (stereo not given), which Potency is on record?
**A.** inactive

**Q.** Which Potency does the source give for CC(C)(C)c1cc(CCC(=O)OCCSCCOC(=O)CCc2cc(C(C)(C)C)c(O)c(C(C)(C)C)c2)cc(C(C)(C)C)c1O here?
**A.** inactive

**Q.** For C=COCCCC, which Potency is on record?
**A.** inactive

**Q.** Which Potency does the source give for Cc1ccc(Cl)c(N)c1Cl here?
**A.** inactive

**Q.** Which Potency does the source give for CN1CCN(c2ccccc2/C=C2\SCCN(c3ccc(Cl)c(Cl)c3)C2=O)CC1 here?
**A.** 48.6 µM (active)

**Q.** Which Potency does the source give for CCOC(=O)[C@H](C)O here?
**A.** inactive

**Q.** Which Potency does the source give for NC(=O)c1ccccc1Cl here?
**A.** inactive

**Q.** For Oc1ccc2c(c1)CCC2, which Potency is on record?
**A.** inactive

**Q.** For O=C1CCC(=O)N1, which Potency is on record?
**A.** inactive
